# Calls of active or inactive are those of the source. How the source made its calls: active means hit-call score of the fitted dose curve at least 0.9, where 1 is the maximum; inactive means score below 0.9.
# Experiments:
# Conditions in all cases: mRNA level, 48 h; actives raise or lower the signal
# [1] = read-out: Early growth response protein 1 (EGR1) transcription factor, EGR1 (gene 1958); assay: LTEA_HepaRG_EGR1: Life Technologies and Expression Analysis (LTEA) Assay for Early growth response protein 1 (EGR1) transcription factor using HepaRG (AID 2283490)
# Outline: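 HepaRG, 48 h exposure, 8-pt half-log series from 100 uM, 0.5% DMSO vehicle; EGR1 transcript by TaqMan qRT-PCR (Fluidigm array), housekeeping-normalized; bidirectional fit relative to DMSO baseline.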
# [2] = read-out: Ezrin (EZR), EZR (gene 7430); assay: LTEA_HepaRG_EZR: Life Technologies and Expression Analysis (LTEA) Assay for Ezrin (EZR) using HepaRG (AID 2283491)
# Outline: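 EZR transcript levels came from Fluidigm qRT-PCR and were normalized to three housekeeping genes after 48 h chemical exposure of HepaRG cells. Dosing used an 8-point half-log series with a 100 uM top concentration in 0.5% DMSO, tested in duplicate; both directions were fitted versus vehicle.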
# CYP3A5 (gene 1577) = assay: LTEA_HepaRG_CYP3A5: Life Technologies and Expression Analysis (LTEA) Assay for CYP3A5 using HepaRG (AID 2283493)
# Outline: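 Human HepaRG hepatic cells receive 48 h chemical treatment at eight concentrations (half-log steps from 100 uM) in 0.5% DMSO. Expression of CYP3A5 is quantified by Fluidigm qRT-PCR and normalized to three reference genes.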
# [3] = read-out: Fatty Acid-Binding Protein 1 (FABP1), FABP1 (gene 2168); assay: LTEA_HepaRG_FABP1: Life Technologies and Expression Analysis (LTEA) Assay for Fatty Acid-Binding Protein 1 (FABP1) using HepaRG (AID 2283494)
# Outline: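 qRT-PCR readout of FABP1 transcript (normalized to three housekeeping genes) after 48 h chemical exposure of HepaRG cells; eight concentrations, half-log steps, max 100 uM, 0.5% DMSO vehicle; gain or loss fitted relative to DMSO baseline.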
# [4] = read-out: Cytochrome P450 4A22 (Homo sapiens) (UniProt Q5TCH4); assay: LTEA_HepaRG_CYP4A22: Life Technologies and Expression Analysis (LTEA) Assay for Cytochrome P450 4A22 (CYP4A22) using HepaRG (AID 2283495)
# Outline: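 Differentiated HepaRG cells in serum-free induction medium exposed 48 h in duplicate to eight half-log concentrations up to 100 uM in 0.5% DMSO. CYP4A22 mRNA quantified by TaqMan qRT-PCR, normalized to ACTB, GAPDH and POLR2A; bidirectional fit versus DMSO.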
# [5] = read-out: Glutathione S-Transferase (GSTA2), GSTA2 (gene 2939); assay: LTEA_HepaRG_GSTA2: Life Technologies and Expression Analysis (LTEA) Assay for Glutathione S-Transferase (GSTA2) using HepaRG (AID 2283497)
# Outline: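 qRT-PCR readout of GSTA2 transcript, normalized to three housekeeping genes, fitted bidirectionally against 0.5% DMSO baseline. Differentiated HepaRG cells received compound for 48 h at 8 concentrations (top 100 uM, half-log steps).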
# [6] = read-out: Glutamate-cysteine ligase catalytic (GCLC), GCLC (gene 2729); assay: LTEA_HepaRG_GCLC: Life Technologies and Expression Analysis (LTEA) Assay for Glutamate-cysteine ligase catalytic (GCLC) using HepaRG (AID 2283498)
# Outline: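 HepaRG, 48 h exposure, 8-pt half-log series from 100 uM, 0.5% DMSO vehicle; TaqMan qRT-PCR for GCLC mRNA, housekeeping-normalized; bidirectional curve fit vs DMSO baseline.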
# [7] = read-out: growth arrest and DNA damage 45 (GADD45G), GADD45G (gene 10912); assay: LTEA_HepaRG_GADD45G: Life Technologies and Expression Analysis (LTEA) Assay for growth arrest and DNA damage 45 (GADD45G) using HepaRG (AID 2283499)
# Outline: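 Differentiated human HepaRG cells, 48 h post-plating, exposed 48 h in serum-free induction medium to 8 half-log concentrations (top 100 uM, 0.5% DMSO) in duplicate. GADD45G mRNA measured by Fluidigm TaqMan qRT-PCR, normalized to ACTB, GAPDH, POLR2A; bidirectional fit versus DMSO.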
# [8] = read-out: Glutamate-cysteine ligase regulatory (GCLM), GCLM (gene 2730); assay: LTEA_HepaRG_GCLM: Life Technologies and Expression Analysis (LTEA) Assay for Glutamate-cysteine ligase regulatory (GCLM) using HepaRG (AID 2283500)
# Outline: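 Endpoint is GCLM transcript level by qRT-PCR, normalized to three housekeeping genes, after 48 h chemical exposure of human HepaRG cells (0.5% DMSO vehicle, top 100 uM, half-log dilutions). Fitting was bidirectional relative to DMSO.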
# [9] = read-out: Glutathione S-transferase M3 (GSTM3), GSTM3 (gene 2947); assay: LTEA_HepaRG_GSTM3: Life Technologies and Expression Analysis (LTEA) Assay for Glutathione S-transferase M3 (GSTM3) using HepaRG (AID 2283501)
# Outline: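 Differentiated human HepaRG cells were exposed in duplicate for 48 h in serum-free induction medium, 8 points from 100 uM top in half-log steps, 0.5% DMSO. GSTM3 mRNA was measured by TaqMan qRT-PCR, normalized to ACTB, GAPDH and POLR2A; bidirectional fit versus DMSO.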
# [10] = read-out: Heat shock 70 kDa protein 1 (HSPA1A), gene 3303; assay: LTEA_HepaRG_HSPA1A: Life Technologies and Expression Analysis (LTEA) Assay for Heat shock 70 kDa protein 1 (HSPA1A) using HepaRG (AID 2283502)
# Outline: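 Cells were plated and cultured for 48 h, then switched to serum-free induction medium. Chemicals were added at eight half-log concentrations up to 100 uM for 48 h. RNA was then isolated and HSPA1A measured by qRT-PCR with bidirectional curve fitting against DMSO.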
# [11] = read-out: Hypoxia-inducible factor 1-alpha (Homo sapiens) (UniProt Q16665); assay: LTEA_HepaRG_HIF1A: Life Technologies and Expression Analysis (LTEA) Assay for Hypoxia-inducible factor 1 (HIF1A) Trancription factor using HepaRG (AID 2283503)
# Outline: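 HIF1A transcript level read by qRT-PCR (ACTB, GAPDH, POLR2A normalization) after 48 h chemical exposure of HepaRG cultures. Eight half-log concentrations, top 100 uM, 0.5% DMSO vehicle, duplicates; bidirectional curve fit against DMSO baseline.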
# [12] = read-out: 3-Hydroxy-3-Methylglutaryl-CoA Synthase 2 (HMGCS2), HMGCS2 (gene 3158); assay: LTEA_HepaRG_HMGCS2: Life Technologies and Expression Analysis (LTEA) Assay for 3-Hydroxy-3-Methylglutaryl-CoA Synthase 2 (HMGCS2) using HepaRG (AID 2283504)
# Outline: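 Human HepaRG cells in serum-free induction medium were exposed in duplicate for 48 h to 8-point half-log series from 100 uM top in 0.5% DMSO. HMGCS2 mRNA measured by TaqMan qRT-PCR, normalised to ACTB, GAPDH, POLR2A; bidirectional fit versus DMSO.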
# HGF (gene 3082) = assay: LTEA_HepaRG_HGF: Life Technologies and Expression Analysis (LTEA) Assay for Hepatocyte Growth Facto (HGF) using HepaRG (AID 2283505)
# Outline: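 Differentiated HepaRG cells in serum-free induction medium exposed 48 h in duplicate, 8 half-log concentrations from 100 uM in 0.5% DMSO. HGF mRNA by qRT-PCR, normalised to ACTB, GAPDH, POLR2A; bidirectional fitting.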
# [13] = read-out: Insulin Like Growth Factor 1 (IGF1), IGF1 (gene 3479); assay: LTEA_HepaRG_IGF1: Life Technologies and Expression Analysis (LTEA) Assay for Insulin Like Growth Factor 1 (IGF1) using HepaRG (AID 2283506)
# Outline: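 Cells are thawed, plated and cultured 48 h, then exposed in duplicate to chemical (highest 100 uM, half-log steps, 0.5% DMSO) for another 48 h. Total RNA is analysed by Fluidigm qRT-PCR for IGF1 expression relative to vehicle.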
# [14] = read-out: Intercellular Adhesion Molecule 1 (ICAM1), ICAM1 (gene 3383); assay: LTEA_HepaRG_ICAM1: Life Technologies and Expression Analysis (LTEA) Assay for Intercellular Adhesion Molecule 1 (ICAM1) using HepaRG (AID 2283507)
# Outline: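 Differentiated human HepaRG cells in serum-free induction medium exposed 48 h in duplicate to 8 half-log concentrations (top 100 uM, 0.5% DMSO). ICAM1 mRNA quantified by TaqMan qRT-PCR, normalized to ACTB, GAPDH and POLR2A; bidirectional fitting versus DMSO.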
# [15] = read-out: Insulin-like growth factor-binding protein 1 (IGFBP1), IGFBP1 (gene 3484); assay: LTEA_HepaRG_IGFBP1: Life Technologies and Expression Analysis (LTEA) Assay for Insulin-like growth factor-binding protein 1 (IGFBP1) using HepaRG (AID 2283508)
# Outline: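 HepaRG cells, plated 48 h then switched to serum-free induction medium, exposed in duplicate for 48 h to 8-point half-log series from 100 uM in 0.5% DMSO. mRNA measured by qRT-PCR, normalized to ACTB/GAPDH/POLR2A; bidirectional fit versus DMSO.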
# [16] = read-out: Cytochrome P450 3A7 (Homo sapiens) (UniProt P24462); assay: LTEA_HepaRG_CYP3A7: Life Technologies and Expression Analysis (LTEA) Assay for CYP3A7 using HepaRG (AID 2283492)
# Outline: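 Differentiated HepaRG cells in serum-free induction medium exposed 48 h in duplicate to 8-point half-log series from 100 uM top in 0.5% DMSO. CYP3A7 mRNA by qRT-PCR, normalized to ACTB/GAPDH/POLR2A, bidirectional fit versus DMSO.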
# Sequence of Hypoxia-inducible factor 1-alpha (Homo sapiens) (Q16665 whole entry, looked up): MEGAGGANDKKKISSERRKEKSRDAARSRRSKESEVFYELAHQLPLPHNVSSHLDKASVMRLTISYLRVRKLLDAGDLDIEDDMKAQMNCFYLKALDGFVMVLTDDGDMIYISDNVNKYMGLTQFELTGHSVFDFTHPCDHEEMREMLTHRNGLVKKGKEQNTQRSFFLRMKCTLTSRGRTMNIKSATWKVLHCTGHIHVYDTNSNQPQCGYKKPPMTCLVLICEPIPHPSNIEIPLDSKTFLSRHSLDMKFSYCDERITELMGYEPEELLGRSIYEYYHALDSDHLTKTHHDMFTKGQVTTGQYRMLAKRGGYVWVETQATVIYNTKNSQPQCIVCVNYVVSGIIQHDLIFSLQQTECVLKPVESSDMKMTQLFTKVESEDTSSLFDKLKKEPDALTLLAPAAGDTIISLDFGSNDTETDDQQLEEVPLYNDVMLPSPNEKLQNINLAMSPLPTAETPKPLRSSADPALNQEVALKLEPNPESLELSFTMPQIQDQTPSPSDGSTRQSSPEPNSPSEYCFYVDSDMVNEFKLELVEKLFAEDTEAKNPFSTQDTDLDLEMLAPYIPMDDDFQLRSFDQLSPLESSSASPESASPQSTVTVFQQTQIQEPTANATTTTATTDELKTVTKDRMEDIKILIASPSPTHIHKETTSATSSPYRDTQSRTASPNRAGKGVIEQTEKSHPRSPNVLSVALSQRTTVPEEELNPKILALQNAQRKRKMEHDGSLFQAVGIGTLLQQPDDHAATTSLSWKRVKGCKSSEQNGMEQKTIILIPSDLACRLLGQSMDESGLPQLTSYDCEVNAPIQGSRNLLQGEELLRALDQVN
# Sequence of Cytochrome P450 3A7 (Homo sapiens) (P24462 whole entry, looked up): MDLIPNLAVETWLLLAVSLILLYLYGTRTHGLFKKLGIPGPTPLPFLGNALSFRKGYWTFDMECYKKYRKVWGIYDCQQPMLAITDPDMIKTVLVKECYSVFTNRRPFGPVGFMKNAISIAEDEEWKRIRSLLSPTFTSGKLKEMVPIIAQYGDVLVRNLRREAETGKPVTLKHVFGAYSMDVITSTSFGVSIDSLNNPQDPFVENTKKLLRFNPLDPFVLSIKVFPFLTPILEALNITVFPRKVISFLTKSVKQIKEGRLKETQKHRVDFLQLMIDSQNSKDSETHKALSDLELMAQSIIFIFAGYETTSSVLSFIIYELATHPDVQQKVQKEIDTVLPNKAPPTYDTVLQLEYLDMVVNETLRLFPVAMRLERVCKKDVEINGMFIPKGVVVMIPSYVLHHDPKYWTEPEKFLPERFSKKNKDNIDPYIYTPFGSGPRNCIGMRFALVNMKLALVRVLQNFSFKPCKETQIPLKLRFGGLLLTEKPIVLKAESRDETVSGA
smiles,measurement,setting,value
N#Cc1nn(-c2c(Cl)cc(C(F)(F)F)cc2Cl)c(N)c1S(=O)C(F)(F)F (configuration not stated),AC50,[1],13.2 µM (active)
same,AC50,[2],29.3 µM (active)
same,outcome,CYP3A5 (gene 1577),inactive
same,AC50,[3],24.1 µM (active)
same,AC50,[4],26.2 µM (active)
same,AC50,[5],32 µM (active)
same,outcome,[6],inactive
same,AC50,[7],31.5 µM (active)
same,AC50,[8],29.1 µM (active)
same,AC50,[9],80.8 µM (active)
same,AC50,[10],11.9 µM (active)
same,AC50,[11],79.5 µM (active)
same,AC50,[12],38.3 µM (active)
same,AC50,HGF (gene 3082),90.3 µM (active)
same,AC50,[13],13.4 µM (active)
same,outcome,[14],inactive
same,AC50,[15],47.7 µM (active)
CCCC1COC(Cn2cncn2)(c2ccc(Cl)cc2Cl)O1 (configuration not stated),outcome,[1],inactive
same,outcome,[2],inactive
same,AC50,[16],29.5 µM (active)
same,outcome,CYP3A5 (gene 1577),inactive
same,AC50,[3],36.3 µM (active)
same,AC50,[4],31.7 µM (active)
same,AC50,[5],37 µM (active)
same,outcome,[6],inactive
same,AC50,[7],35.6 µM (active)
same,AC50,[8],50 µM (active)
same,AC50,[9],64.5 µM (active)
same,AC50,[10],90.5 µM (active)
same,AC50,[11],50 µM (active)
same,AC50,[12],36.5 µM (active)
same,AC50,HGF (gene 3082),50 µM (active)
same,AC50,[13],25.5 µM (active)
same,AC50,[14],77.1 µM (active)
same,AC50,[15],34.4 µM (active)
Fc1ccc(Oc2ccnc3cc(Cl)cc(Cl)c23)cc1,outcome,[1],inactive
same,outcome,[2],inactive
same,AC50,[16],79.4 µM (active)
same,outcome,CYP3A5 (gene 1577),inactive
same,AC50,[3],87 µM (active)
same,AC50,[4],82.6 µM (active)
same,AC50,[5],83.6 µM (active)
same,outcome,[6],inactive
same,outcome,[7],inactive
same,outcome,[8],inactive
same,outcome,[9],inactive
same,outcome,[10],inactive
same,outcome,[11],inactive
same,outcome,[12],inactive
same,outcome,HGF (gene 3082),inactive
same,AC50,[13],50 µM (active)
same,outcome,[14],inactive
same,AC50,[15],57.2 µM (active)
COP(N)(=O)SC (configuration not stated),outcome,[1],inactive
same,outcome,[2],inactive
same,outcome,[16],inactive
same,outcome,CYP3A5 (gene 1577),inactive
same,outcome,[3],inactive
same,outcome,[4],inactive
same,outcome,[5],inactive
same,outcome,[6],inactive
same,outcome,[7],inactive
same,outcome,[8],inactive
same,outcome,[9],inactive
same,outcome,[10],inactive
same,outcome,[11],inactive
same,outcome,[12],inactive
same,outcome,HGF (gene 3082),inactive
same,outcome,[13],inactive
same,outcome,[14],inactive
same,outcome,[15],inactive
CCNc1nc(Cl)nc(NC(C)C)n1,outcome,[1],inactive
same,outcome,[2],inactive
same,outcome,[16],inactive
same,outcome,CYP3A5 (gene 1577),inactive
same,outcome,[3],inactive
same,AC50,[4],50 µM (active)
same,outcome,[5],inactive
same,outcome,[6],inactive
same,outcome,[7],inactive
same,outcome,[8],inactive
same,outcome,[9],inactive
same,outcome,[10],inactive
same,outcome,[11],inactive
same,outcome,[12],inactive
same,outcome,HGF (gene 3082),inactive
same,AC50,[13],50 µM (active)
same,outcome,[14],inactive
same,outcome,[15],inactive
CCCCNC(=O)n1c(NC(=O)OC)nc2ccccc21,outcome,[1],inactive
same,outcome,[2],inactive
same,outcome,[16],inactive
same,outcome,CYP3A5 (gene 1577),inactive
same,outcome,[3],inactive
same,outcome,[4],inactive
same,outcome,[5],inactive
same,outcome,[6],inactive
same,outcome,[7],inactive
same,outcome,[8],inactive
same,outcome,[9],inactive
same,outcome,[10],inactive
same,outcome,[11],inactive
same,outcome,[12],inactive
same,outcome,HGF (gene 3082),inactive
same,outcome,[13],inactive
same,outcome,[14],inactive
same,outcome,[15],inactive

# From PubChem BioAssay (EPA / NIEHS)
